CRFR2-BP antag: antagonists of CRF-BP/CRF-R2 complex, primary screen, cell-based, HEK293, calcium dye fluorescence, uHTS. actives 0.59% (n = 350,000). CRF-induced calcium fluorescence. inhibition, % at 11.8 µM;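 active means inhibition of the ligand-induced calcium signal above about 50% at the single tested concentration, limit read from the data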
MPTP inh: mitochondrial permeability transition pore inhibitors, primary screen, biochemical, isolated mouse mitochondria, absorbance. Ca2+ swelling absorbance, 30 min. inhibition, % at 10 µM. actives 1.4% (n = 360,000);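 active means inhibition of 50% or more, scaled per plate between neutral and stimulator controls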
GRIN3A LBD mod: binders of NR3A ligand-binding domain, primary screen, biophysical, differential scanning fluorimetry, uHTS; Glutamate receptor ionotropic, NMDA 3A (GRIN3A) ligand-binding domain; NR3A LBD differential scanning fluorimetry, Tm shift; 0% = protein alone, 100% = glycine-bound protein; Tm shift relative to glycine control, % at 25 µM; actives 2.5% (n = 340,000);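 active means melting temperature shift of at least 10% of the positive control shift, at one fixed dose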
ANO1 activ: TMEM16A chloride channel activators or potentiators, primary screen, cell-based, HTS; HEK293 TMEM16A/YFP-H148Q/I152L, iodide quench fluorescence; hits give low values; Anoctamin-1 (Mus musculus), Q8BHY3; actives 0.3% (n = 340,000); AID 623877, 2012; B-score at 10 µM;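 active means fluorescence-ratio B-score plate-corrected deviation score at least 3 library SD below zero, with starting fluorescence score within 5 deviations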;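 further: channel opened by trigger with iodide after compound preincubation; score built on the fluorescence ratio of max minus min over baseline; more negative score means more quench and so TMEM16A activation or potentiation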
CRFBP-R2 agonist: agonists of CRF-BP/CRF-R2 complex, primary screen, cell-based, HEK293, calcium dye fluorescence, uHTS. CRF-binding protein / CRF receptor 2 complex (human). activation, % at 13.2 µM. actives 0.46% (n = 350,000). calcium dye fluorescence (FLIPR); percent of saturating CRF peptide response;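 active means activation of at least 50%, plus an integration ratio under a set limit after plate pattern correction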
ANO1 block: TMEM16A chloride channel inhibitors, primary screen, cell-based, HTS. normalized B-score (activity score, 25-100; higher = stronger inhibition) at 10 µM. actives 1.2% (n = 310,000). HEK293 TMEM16A/YFP iodide influx fluorescence, ionomycin;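 active means ratio plate-corrected score three or more library SD toward inhibition, starting fluorescence score within five deviations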;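 further: score derived from kinetic fluorescence span divided by baseline fluorescence per well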
TMEM16A reconf: TMEM16A chloride channel inhibitors, confirmation, cell-based, re-confirmation. shares compounds with ANO1 block. HEK293 TMEM16A/YFP-H148Q, iodide quench fluorescence; ionomycin added to raise cell calcium. inhibition, % at 10 µM. actives 39% (n = 2,300);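 active means mean duplicate percent inhibition, scaled so buffer wells are 0 and the reference blocker 100, over three buffer SD above buffer mean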
TMEM16A Ca cntr: calcium mobilization in TMEM16A/YFP HEK293 cells, confirmation, counter-screen for TMEM16A inhibitor project; actives 2% (n = 2,300); calcium response (% of ionomycin), % at 10 µM; AID 652231, 2013; Fluo4 calcium mobilization; shares compounds with ANO1 block;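 active means duplicate-averaged calcium signal over 20% of the ionomycin maximum, relative to buffer baseline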;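 further: each well's signal is peak minus trough fluorescence divided by its pre-addition baseline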
YFP-HEK293 quench: iodide YFP quench changes in parental YFP-HEK293, counter-screen for TMEM16A inhibitor project, cell-based. shares compounds with ANO1 block. ionomycin. YFP ratio F(max-min)/F0 at 10 µM. 2,300 tested, under 10 active;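 active means yellow fluorescent protein signal ratio exceeding the buffer control mean by over 5 SD of those controls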;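 further: ratio is mean of duplicate wells from kinetic YFP trace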
ClC-1 inh: ClC-1 chloride channel inhibition, selectivity assay for TMEM16A inhibitor project, cell-based, voltage-dependent ClC-1; shares compounds with ANO1 block; 2,300 tested, under 10 active; CHO ClC-1-YFP, iodide influx fluorescence quench; iodide control reads 0, buffer control 100; ratio percent, % at 10 µM;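 active means duplicate-mean ratio percent above the mean of iodide-only control wells, which defines zero, plus 5 of their SD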;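 further: higher percent means stronger block of ClC-1 iodide influx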
A number is an active result; 0 = inactive; - = no result given. Shown are actives, neighbours in structure and some others; about 5.1% of the full set was active somewhere.

SMILES	CRFR2-BP antag	MPTP inh	GRIN3A LBD mod	ANO1 activ	CRFBP-R2 agonist	ANO1 block	TMEM16A reconf	TMEM16A Ca cntr	YFP-HEK293 quench	ClC-1 inh
CCCCNC(=S)N/N=C/c1ccccc1F	0	0	0	0	0	0	-	-	-	-
Cc1sc2c(=O)n3c(nc2c1C(=O)NCCCN1CCOCC1)CCCCC3	0	0	0	0	0	100	0	0	0	0
C[C@@H]1CCCCO[C@@H](CN(C)C(=O)C2CCCCC2)[C@@H](C)CN([C@H](C)CO)C(=O)c2cc(NC(=O)NC3CCCCC3)ccc2O1	0	0	-	-	0	-	-	-	-	-
CCN1C(=O)[C@H]2[C@@H](c3ccc(C)cc3)N[C@]3(CCCN(CCC(C)C)C3=O)[C@H]2C1=O	0	0	-	-	0	-	-	-	-	-
CCN1C(=O)N2C[C@H]3CON(C)[C@H]3C[C@H]2c2ccccc21	-	0	-	-	-	-	-	-	-	-
CC(C)c1ccc(C(=O)Nc2ccc(CN3CCOCC3)cc2)cc1	0	0	0	0	0	100	0	0	0	0
O=C(Nc1nnc(-c2cccs2)o1)c1cccc(C(F)(F)F)c1	0	0	0	0	81	25	0	26%	0	0
O=C(Nc1ccc2c(c1)OCCO2)Nc1ccc2c(c1)OCO2	0	0	0	0	0	0	-	-	-	-
CCCCC(=O)NNC(=S)NC(=O)c1ccc([N+](=O)[O-])cc1	0	0	0	0	0	0	-	-	-	-
O=C(NCCc1ccccc1)C(c1cccs1)N(C(=O)c1csnn1)C1CC1 (configuration not stated)	0	0	0	0	0	25	0	0	0	0
COc1ccc(N(C)C(=O)c2cc3c(s2)-c2ccc(Cl)cc2S(=O)(=O)C3)c(OC)c1	0	0	0	0	0	25	26%	0	0	0
Cc1ccc(C)c(N2CCN(S(=O)(=O)c3ccc4c(c3)CC(C)N4C(=O)C3CC3)CC2)c1 (configuration not stated)	0	0	0	0	0	0	0	0	0	0
CN(Cc1ccccc1)C(=O)CSc1nc2cc(C(=O)N3CCC(C(N)=O)CC3)ccc2c(=O)n1-c1ccccc1	0	-	0	-	0	0	-	-	-	-
Nc1[nH]c(C(=O)c2ccccc2)c(-c2ccccc2C(F)(F)F)c1C(=O)NCCc1cccs1	-	0	-	-	-	-	-	-	-	-
CC1(C)CC(=O)C(CC(=O)NC(=O)NCc2ccccc2)=C(O)C1	0	0	0	0	0	100	0	0	0	0
Cc1ccc(CNC(=O)C2CSC3(C)CCC(=O)N23)cc1 (configuration not stated)	0	0	0	0	0	-	-	-	-	-
CCN(CC)c1ccc(S(=O)(=O)N2CCOCC2)cc1NC(=O)COC(=O)/C=C/c1ccc(C)o1	0	0	0	0	0	0	-	-	-	-
Cc1nnc(NC(=O)C2CCN(S(=O)(=O)c3cc([N+](=O)[O-])ccc3Cl)CC2)o1	0	0	0	0	0	-	-	-	-	-
COc1ccc(NS(=O)(=O)c2ccc(C)c(NC(=O)NC3CCCCC3)c2)cc1	0	0	0	0	0	0	-	-	-	-
CCCn1nnnc1NCc1ccccc1OCc1ccc(F)cc1	0	0	0	0	0	0	0	0	0	0
CCOc1ccc(Br)cc1S(=O)(=O)N1CC(C)OC(C)C1 (configuration not stated)	0	0	0	0	0	100	0	0	0	0
CCOc1cc(C)cc2oc(=O)cc(-c3ccccc3)c12	0	0	0	0	0	25	0	0	0	0
CCCc1nc2ccccc2c(NC(=O)CN(CC)CC)c1CC	0	0	0	0	0	0	-	-	-	-
COc1ccc(/C=N/NC(=S)Nc2ccccc2)cc1COc1ccc(F)cc1	0	0	0	0	0	0	-	-	-	-
Cc1ccc(-c2nn3c(C)nnc3s2)cc1N	0	0	0	0	0	100	0	0	0	0
SMILES	CRFR2-BP antag	MPTP inh	GRIN3A LBD mod	ANO1 activ	CRFBP-R2 agonist	ANO1 block	TMEM16A reconf	TMEM16A Ca cntr	YFP-HEK293 quench	ClC-1 inh
COC(=O)c1ccccc1NC(=O)C1CCN(c2ncnc3c2nc2n3CCCCC2)CC1	0	0	0	0	0	100	0	0	0	0
CCOC(=O)N1CCN(c2ccc(C(=O)c3ccccc3)cc2F)CC1	0	0	0	0	0	100	23.0%	0	0	0
CC(=O)c1ccc(N2CCN(S(=O)(=O)c3ccc4c(c3)CC(C)N4C(C)=O)CC2)cc1 (configuration not stated)	0	0	0	0	0	25	26%	0	0	0
CCOC(=O)C1=C(c2cccc(Oc3ccccc3)c2)NC(=S)NC1C (configuration not stated)	0	0	0	0	0	100	0	0	0	0
Cc1cccc(C(=O)Nc2sc(-c3ccccc3)cc2C(=O)O)c1	58	0	0	0	0	25	0	0	0	0
CC(C)(C)N(Cc1ccccc1)C(=O)COC(=O)c1ccc2ccccc2n1	0	0	0	0	0	-	-	-	-	-
Cc1cc(NC(=O)c2ccc(F)cc2)n(-c2ccccn2)n1	0	0	0	0	0	0	-	-	-	-
CCOc1ccc(C(=O)Nc2c3c(nn2-c2ccc(C)cc2)CS(=O)C3)cc1OCC (configuration not stated)	0	0	0	0	0	0	-	-	-	-
CN1C(=O)c2ccccc2NC(=O)[C@]12O[C@@H]2c1cccc(O)c1	0	0	0	0	0	0	0	0	0	0
CCc1ccc(OCC(=O)NC2CCCCC2)c(Br)c1	0	0	0	0	0	0	-	-	-	-
O=C(NCc1ccncc1)c1nc(-c2ccc(C(F)(F)F)cc2)no1	0	0	0	0	0	25	18%	0	0	0
Cc1cccc(Cc2c(C)nc3c(C(=O)N4CCN(Cc5ccc6c(c5)OCO6)CC4)cnn3c2C)c1	0	0	0	0	0	25	0	0	0	0
COC(=O)c1cccc(Nc2ncnc3sccc23)c1	0	0	0	0	0	100	26%	0	0	0
O=C(O)Cn1cc2c(n1)CCCCC2	0	0	0	0	0	0	-	-	-	-

Compound activity as filed in PubChem BioAssay.
